The supplement of paper PMC10849652
Targets with a hit are over-represented here; the source holds about 8,800 in all. About 0.5% of all pairs of compound and target were hits.

Experiments:
Assay in all cases: log2 fold change, soluble protein after heating vs DMSO (PISA); higher = thermal stabilisation; K562 lysate, 10 uM; active = over 0.2 and 3.5 SD of the protein, either way, in both replicates (recomputed)
erlotinib = compound: C#Cc1cccc(Nc2ncnc3cc(OCCOC)c(OCCOC)cc23)c1 [erlotinib]
Summary of the method: (§1)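 Soluble protein was defined as the supernatant remaining after 21,000xg for 90 min, following pooling of heated aliquots and adjustment to 0.5% NP-40 at 4°C. Before that, crude K562 extract at 1 mg/mL protein in PBS pH 7.4 with 1 mM MgCl2 was treated with 10 μM compound for 30 min and heated for 3 min across 48°C-58°C. Quantification used TMTpro 16plex LC-MS/MS with channel sums equalised, and values are log-two fold changes in thermal stability relative to solvent controls from duplicates.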

[1] = compound: C/C(=N\NC(=O)C1=CC(=CC=C1)S(=O)(=O)N2CCOCC2)/C3=C(C=CC(=C3)Cl)O
Summary of the method: as §1

[2] = compound: C1=CC(=CC=C1C2=NC3=C(N2)C=C(C=C3)C(=O)N)OC4=CC=C(C=C4)Cl
Summary of the method: as §1

[3] = compound: C1=CC2=C(C=CC(=C2)/C=C\3/C(=O)NC(=NCC4=CC=CS4)S3)N=C1
Summary of the method: as §1

[4] = compound: C1=CC=C2C(=C1)C3=NNC4=CC=CC(=C43)C2=O
Summary of the method: as §1

[5] = compound: C1CCN(C1)C(=O)NC2=CC=CC(=C2)NC3=NC=C(C(=N3)NCCC4=CN=CN4)Br
Summary of the method: as §1

[6] = compound: C1CN(CCC1(CC2=CC=C(C=C2)Cl)N)C3=NC=NC4=C3C=CN4
Summary of the method: as §1

[7] = compound: CC(C)C1=C2N=C(C=C(N2N=C1)NCC3=CC=CC=C3)NCCCCCCN
Summary of the method: as §1

[8] = compound: C1=CC=C(C=C1)C2=NC(=C(N2)C3=CC=NC=C3)C4=CC(=C(C=C4)Cl)O
Summary of the method: as §1

IRAK-1-4 Inhibitor I = compound: C1COCCN1CCN2C3=CC=CC=C3N=C2NC(=O)C4=CC(=CC=C4)[N+](=O)[O-] [IRAK-1-4 Inhibitor I]
Summary of the method: as §1

[9] = compound: CC(=O)c1cnc2ccc(-c3cc(Cl)c(O)c(Cl)c3)nc2c1N[C@H]1CC[C@H](CN(C)C)CC1
Summary of the method: as §1

ralimetinib = compound: CC(C)(C)Cn1c(N)nc2ccc(-c3[nH]c(C(C)(C)C)nc3-c3ccc(F)cc3)nc21 [ralimetinib]
Summary of the method: as §1

[10] = compound: CC(C)(O)CC(=O)NCCn1ccc2ncnc(Nc3ccc(Oc4cccc(C(F)(F)F)c4)c(Cl)c3)c21
Summary of the method: as §1

[11] = compound: CC1=C(C2=C(C=C1)C(=O)C3=CC=CC=C3N2CCCN)C
Summary of the method: as §1

[12] = compound: CC1=C(C=C(C=C1)NC(=O)C2=CC(=CC=C2)C(C)(C)C#N)NC3=CC4=C(C=C3)N=CN(C4=O)C
Summary of the method: as §1

[13] = compound: CC1=C(C=C(C=C1)NC(=O)C2=CC(=CC=C2)N(C)C)NC(=O)C3=CC=C(C=C3)O
Summary of the method: as §1

[14] = compound: CC1=CC=C(C=C1)SC2=C3C=C(SC3=CN=C2)C(=O)N
Summary of the method: as §1

[15] = compound: C1=CC2=NC=CN=C2C=C1/C=C/3\C(=O)NC(=O)S3
Summary of the method: as §1

ibrutinib = compound: C=CC(=O)N1CCC[C@@H](n2nc(-c3ccc(Oc4ccccc4)cc3)c3c(N)ncnc32)C1 [ibrutinib]
Summary of the method: as §1

[16] = compound: CC1=C(C(CC(=O)N1)C2=CC=C(C=C2)C(F)(F)F)C(=O)NC3=C(C=C4C(=C3)C=NN4)F
Summary of the method: as §1

Measured: log2 fold change

CAD (UniProt H7BZB3)
inactive: erlotinib 0.126 | [1] -0.127 | [2] -0.28 | [3] -0.069 | [4] -0.034 | [5] -0.035 | [6] -0.007 | [7] -0.073

CAPNS1 (UniProt K7ES78)
inactive: erlotinib 0.193 | [1] -0.23 | [2] 0.019 | [3] -0.275 | [8] -0.048 | [4] 0.047 | IRAK-1-4 Inhibitor I -0.09 | [9] 0.028 | ralimetinib 0.061 | [10] -0.196 | [7] -0.101 | [11] 0.025 | [12] 0.148 | [13] -0.105 | [14] -0.075

CASP7 isoform 3 (UniProt P55210)
Chain of UniProt P55210 (P55210 whole entry, looked up): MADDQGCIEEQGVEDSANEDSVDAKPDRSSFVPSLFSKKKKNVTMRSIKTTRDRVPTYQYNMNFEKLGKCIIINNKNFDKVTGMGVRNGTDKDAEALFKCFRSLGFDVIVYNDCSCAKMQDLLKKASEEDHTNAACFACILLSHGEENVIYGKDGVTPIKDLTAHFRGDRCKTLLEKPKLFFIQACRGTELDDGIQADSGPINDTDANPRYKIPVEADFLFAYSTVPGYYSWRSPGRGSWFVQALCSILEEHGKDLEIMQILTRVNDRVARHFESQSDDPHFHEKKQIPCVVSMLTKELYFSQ
inactive: erlotinib 0.104 | [2] 0.008 | [15] -0.086 | [8] 0.019 | [5] -0.013 | [6] 0.098 | IRAK-1-4 Inhibitor I 0.241 | ibrutinib 0 | [9] 0.125 | ralimetinib -0.118 | [10] -0.012 | [7] -0.123 | [16] -0.029 | [11] -0.161 | [12] 0.043 | [13] -0.124 | [14] -0.052

CAPNS1 (UniProt U3KPR7)
inactive: [15] -0.105 | ibrutinib 0.034 | [9] -0.007 | [16] 0.155 | [14] 0.099

B3GALT6 (UniProt Q96L58)
Chain of UniProt Q96L58 (Q96L58 whole entry, looked up): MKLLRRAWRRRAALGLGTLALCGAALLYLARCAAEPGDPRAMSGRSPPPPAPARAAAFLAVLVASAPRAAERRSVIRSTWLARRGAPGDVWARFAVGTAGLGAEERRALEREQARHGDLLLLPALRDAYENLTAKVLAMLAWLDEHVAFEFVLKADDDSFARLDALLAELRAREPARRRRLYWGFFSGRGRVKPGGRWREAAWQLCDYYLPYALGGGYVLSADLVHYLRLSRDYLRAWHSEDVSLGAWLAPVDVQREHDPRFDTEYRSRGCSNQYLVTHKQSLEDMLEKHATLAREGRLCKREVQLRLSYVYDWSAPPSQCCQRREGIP
inactive: erlotinib 0.074 | [2] -0.04 | [15] 0.022 | [8] -0.028 | IRAK-1-4 Inhibitor I -0.049 | ibrutinib -0.025 | ralimetinib 0.065 | [10] 0.23 | [7] -0.025 | [11] -0.112 | [12] -0.168 | [13] -0.046

CENPV (UniProt Q7Z7K6)
Chain of UniProt Q7Z7K6 (Q7Z7K6 whole entry, looked up): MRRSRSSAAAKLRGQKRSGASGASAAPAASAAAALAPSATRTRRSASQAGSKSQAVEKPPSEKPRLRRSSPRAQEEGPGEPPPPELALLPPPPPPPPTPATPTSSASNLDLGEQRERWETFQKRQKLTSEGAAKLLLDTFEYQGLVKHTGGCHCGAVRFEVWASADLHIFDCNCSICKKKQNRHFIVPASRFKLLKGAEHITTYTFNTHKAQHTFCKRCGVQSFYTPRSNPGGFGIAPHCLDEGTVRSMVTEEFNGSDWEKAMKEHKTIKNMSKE
inactive: [1] -0.033 | [3] 0.013 | [15] -0.093 | [8] -0.193 | [4] 0.015 | [5] -0.037 | [6] 0.012 | IRAK-1-4 Inhibitor I 0.013 | ibrutinib 0.036 | ralimetinib 0.352 | [10] -0.235 | [16] 0.182 | [12] 0.121 | [13] -0.13

ATXN2 (UniProt F8WB06)
inactive: [11] 0.187

BRAF, A0A2R8Y8E0
inactive: [1] -0.005 | [3] 0.001 | [4] 0.119 | [5] 0.067 | [6] -0.045

C3AR1 (UniProt Q16581)
Chain of UniProt Q16581 (Q16581 whole entry, looked up): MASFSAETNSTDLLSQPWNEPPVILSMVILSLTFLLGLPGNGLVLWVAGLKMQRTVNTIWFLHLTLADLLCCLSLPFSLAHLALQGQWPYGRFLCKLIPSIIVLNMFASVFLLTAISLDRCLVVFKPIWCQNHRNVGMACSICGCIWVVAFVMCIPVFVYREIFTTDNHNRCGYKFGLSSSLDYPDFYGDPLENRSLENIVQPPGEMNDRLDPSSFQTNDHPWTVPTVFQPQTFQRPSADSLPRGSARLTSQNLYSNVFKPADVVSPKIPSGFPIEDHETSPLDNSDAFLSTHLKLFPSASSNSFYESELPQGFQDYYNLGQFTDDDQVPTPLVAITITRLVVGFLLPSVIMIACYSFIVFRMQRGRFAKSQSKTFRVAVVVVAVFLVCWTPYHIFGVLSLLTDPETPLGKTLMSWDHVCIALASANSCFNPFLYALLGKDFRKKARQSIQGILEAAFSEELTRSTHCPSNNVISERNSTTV
inactive: [15] 0.145 | ibrutinib 0.018 | [16] 0.001 | [12] -0.074

CEP57L1 (UniProt Q8IYX8)
Chain of UniProt Q8IYX8 (Q8IYX8 whole entry, looked up): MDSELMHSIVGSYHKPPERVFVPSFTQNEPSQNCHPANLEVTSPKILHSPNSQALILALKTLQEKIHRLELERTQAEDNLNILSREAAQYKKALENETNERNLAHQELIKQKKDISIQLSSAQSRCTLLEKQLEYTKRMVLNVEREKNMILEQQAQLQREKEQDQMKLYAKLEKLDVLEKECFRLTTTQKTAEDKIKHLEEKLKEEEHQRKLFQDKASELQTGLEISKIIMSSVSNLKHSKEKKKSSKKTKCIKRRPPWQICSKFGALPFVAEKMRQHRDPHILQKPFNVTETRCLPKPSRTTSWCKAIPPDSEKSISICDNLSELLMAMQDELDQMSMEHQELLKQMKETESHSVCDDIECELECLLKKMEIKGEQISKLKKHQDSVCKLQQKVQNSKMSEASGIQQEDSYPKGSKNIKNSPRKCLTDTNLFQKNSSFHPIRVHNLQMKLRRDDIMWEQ
inactive: erlotinib -0.064 | [2] 0.118 | [15] -0.021 | [8] -0.041 | [5] -0.013 | [6] 0.101 | IRAK-1-4 Inhibitor I 0.35 | ibrutinib -0.039 | ralimetinib 0.171 | [10] -0.272 | [7] -0.049 | [16] 0.11 | [11] -0.191 | [12] -0.037 | [13] -0.044

BICRA (UniProt Q9NZM4)
Chain of UniProt Q9NZM4 (Q9NZM4 whole entry, looked up): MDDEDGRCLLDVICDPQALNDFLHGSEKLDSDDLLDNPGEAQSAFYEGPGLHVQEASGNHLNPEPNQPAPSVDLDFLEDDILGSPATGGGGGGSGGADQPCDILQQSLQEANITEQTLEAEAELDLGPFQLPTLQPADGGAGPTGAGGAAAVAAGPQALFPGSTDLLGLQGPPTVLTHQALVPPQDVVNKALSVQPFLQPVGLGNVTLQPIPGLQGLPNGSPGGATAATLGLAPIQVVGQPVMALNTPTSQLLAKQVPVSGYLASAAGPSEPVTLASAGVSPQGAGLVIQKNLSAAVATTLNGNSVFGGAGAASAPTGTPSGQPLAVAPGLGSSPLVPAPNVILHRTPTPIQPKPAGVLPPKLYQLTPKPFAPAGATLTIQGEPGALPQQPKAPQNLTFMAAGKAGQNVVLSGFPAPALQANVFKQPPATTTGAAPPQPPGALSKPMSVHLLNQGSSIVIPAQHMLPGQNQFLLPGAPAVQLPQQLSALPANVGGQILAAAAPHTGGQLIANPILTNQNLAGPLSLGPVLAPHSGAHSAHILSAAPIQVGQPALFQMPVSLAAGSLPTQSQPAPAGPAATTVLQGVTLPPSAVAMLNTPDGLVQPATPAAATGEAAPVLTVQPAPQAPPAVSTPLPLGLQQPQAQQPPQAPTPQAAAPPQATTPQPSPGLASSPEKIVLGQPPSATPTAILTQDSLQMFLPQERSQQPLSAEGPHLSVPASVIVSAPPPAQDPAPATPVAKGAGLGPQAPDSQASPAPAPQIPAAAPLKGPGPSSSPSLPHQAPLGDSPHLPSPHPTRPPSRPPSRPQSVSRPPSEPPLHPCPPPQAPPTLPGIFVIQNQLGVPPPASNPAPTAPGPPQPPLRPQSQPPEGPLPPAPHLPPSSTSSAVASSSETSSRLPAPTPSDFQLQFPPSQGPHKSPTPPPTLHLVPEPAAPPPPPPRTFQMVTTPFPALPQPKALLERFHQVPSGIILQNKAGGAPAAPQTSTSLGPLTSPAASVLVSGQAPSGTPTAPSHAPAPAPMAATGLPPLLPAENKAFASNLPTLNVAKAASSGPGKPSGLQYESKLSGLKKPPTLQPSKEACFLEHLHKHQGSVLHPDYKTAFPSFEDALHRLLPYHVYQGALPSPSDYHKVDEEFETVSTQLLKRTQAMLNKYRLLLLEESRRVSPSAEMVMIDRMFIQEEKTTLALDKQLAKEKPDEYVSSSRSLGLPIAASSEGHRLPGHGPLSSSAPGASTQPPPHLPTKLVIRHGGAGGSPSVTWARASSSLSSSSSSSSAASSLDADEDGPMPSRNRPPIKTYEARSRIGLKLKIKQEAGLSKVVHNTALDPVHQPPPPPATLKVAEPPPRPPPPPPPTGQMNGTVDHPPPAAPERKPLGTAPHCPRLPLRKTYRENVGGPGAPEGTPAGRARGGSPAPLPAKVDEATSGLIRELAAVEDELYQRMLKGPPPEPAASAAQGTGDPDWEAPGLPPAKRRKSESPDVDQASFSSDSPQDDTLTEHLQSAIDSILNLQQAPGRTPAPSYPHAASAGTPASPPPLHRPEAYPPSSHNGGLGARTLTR
inactive: erlotinib 0.204 | [2] 0.231 | [15] 0.12 | [8] 0.065 | IRAK-1-4 Inhibitor I 0.115 | ibrutinib -0.053 | [9] -0.093 | ralimetinib -0.138 | [10] -0.271 | [7] 0.102 | [11] -0.168 | [12] -0.012 | [13] -0.003 | [14] -0.156

CDAN1 (UniProt H3BPZ6)
inactive: [12] -0.172
